± gives the standard deviation of the averaged measurements.

The test system of this test is iBMDM (immortalised mouse bone-marrow-derived macrophages), LPS-stimulated. Description: mitochondrial superoxide (MitoSOX fluorescence) fold increase over unstimulated control; higher = more LPS-induced mitochondrial ROS (less inhibition). To be noted: inhibitor concentration: 500 nM; LPS: 100 ng/ml; time after LPS: 4 h. Summed up:
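Mitochondrial superoxide was expressed as fold induction over untreated macrophages. Immortalised mouse bone-marrow-derived macrophages were pretreated with kinase inhibitors (500 nM) for 30 min, loaded with 1 μM MitoSox for 10 min and stimulated with LPS (100 ng/ml). MitoSox fluorescence (excitation 510 nm, emission 580 nm) was read hourly over 4 h, and the three replicates were averaged.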
Consider `O=c1cc(N2CCOCC2)oc2c(-c3ccccc3)cccc12`, for which the mitochondrial superoxide was found to be 1.52 ± 0.035.
As to `CCc1nc(-c2cccc(C)c2)c(-c2ccnc(NC(=O)c3ccccc3)c2)s1`, the mitochondrial superoxide was 1.18 ± 0.04.
In the case of `O=C(O)[C@]1(Cc2cccc(Nc3nccs3)n2)CC[C@@H](Oc2cccc(Cl)c2F)CC1` it was 1.51 ± 0.044; in that of `CN1CCN(CCOc2cc(OC3CCOCC3)c3c(Nc4c(Cl)ccc5c4OCO5)ncnc3c2)CC1` [Saracatinib (AZD0530)], 1.85 ± 0.073.
Turning to `O=Nc1c(-c2c(O)[nH]c3cc(Br)ccc23)[nH]c2ccccc12`, the mitochondrial superoxide is 1.64 ± 0.067.
The same measure for `C[C@@]1(C(=O)Nc2ccc(F)nc2)CCCN1c1nc(Nc2cc(C3CC3)n[nH]2)c2cccn2n1`: 1.45 ± 0.066.
